Measurements from PubChem BioAssay (Tox21).
Several values for one entry are separate records, joined by “and”; a condition that tells them apart may be missing. Equal entries are not always repeated. The source holds several records for some structures; these can differ, active in one and inactive in another. Activity calls are given as the source filed them. Entries that show only a call come without a potency. Unless noted, calls come from the whole dose curve; as a rule, active = well fitted curve in the direction sought with a large enough effect in the repeat runs; inconclusive = weak or mixed curves; inactive = no such curve, though single readings can be large; an effect the other way counts as inactive or inconclusive.

Experiments:
[1] = qHTS assay to identify small molecule antagonists of the thyroid receptor (TR) signaling pathway (AID 743065); note: nearly all actives have a fitted effect of over 55% in size
Method in brief: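 Antagonism measured as loss of luciferase signal in GH3 cells stably carrying a TRE-luciferase reporter, co-treated with compound and T3 (1 nM final) for 23.5 h at 37 C. Viability was read in the same well by CellTiter-Fluor.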

[2] = system: thyroid hormone receptor (rat, GH3 cells); assay: qHTS assay to identify small molecule agonists of the thyroid receptor (TR) signaling pathway (AID 743066; calls by dose curve)
[3] = target: Estrogen receptor (Homo sapiens) (UniProt P03372); assay: qHTS assay to identify small molecule antagonists of the estrogen receptor alpha (ER-alpha) signaling pathway (AID 743069; active = well fitted curve in the direction sought with a large enough effect in the signal ratio in the repeat runs, not every such curve was filed as active; inconclusive = weak or mixed curves, or effect the other way; inactive = no such curve, though single readings can be large or run the other way; the % refers to the signal ratio)
Method in brief: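 Fluorescence intensity from a beta-lactamase FRET substrate served as the read-out. Cells: HEK293 with stably integrated ER-alpha-UAS-bla reporter. Agonist 17beta-estradiol was co-added with compounds; incubation 18 hr at 37C, substrate 2 hr at room temperature.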

[4] = qHTS assay to identify small molecule antagonists of the estrogen receptor alpha (ER-alpha) signaling pathway - cell viability counter screen (AID 743074; calls by dose curve; note: nearly all actives have a fitted effect of over 45% in size)
[5] = target: Estrogen receptor (Homo sapiens) (UniProt P03372); assay: qHTS assay to identify small molecule agonists of the estrogen receptor alpha (ER-alpha) signaling pathway (AID 743075; calls by dose curve; note: potency is the fitted concentration of half-maximal effect)
[6] = target: Estrogen receptor (Homo sapiens) (UniProt P03372); assay: qHTS assay to identify small molecule agonists of the estrogen receptor alpha (ER-alpha) signaling pathway using the BG1 cell line (AID 743079); settings: BG1Luc4E2 cells, ERE-luciferase agonist, 22 h; activation: at 70.3 µM (top of the series) unless noted; note: nearly all actives have a fitted effect of over 20% in size; note: potency is the fitted concentration of half-maximal effect
[7] = qHTS assay to identify small molecule antagonists of the estrogen receptor alpha (ER-alpha) signaling pathway using the BG1 cell line (AID 743080; calls by dose curve;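 note: BG1 cells stimulated with 17beta-estradiol alongside compound; nearly all actives have a fitted effect of over 25% in size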)
Method in brief: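 BG1Luc4E2, endogenous ER-alpha, 4xERE-luc; 5 d charcoal-stripped FBS, phenol red free; 24 h plating; cpd + 17beta-estradiol 21.5 h, 37 C/5% CO2; CellTiter-Fluor viability 30 min, then ONE-Glo luciferase 30 min RT.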

[8] = qHTS assay to identify small molecule antagonists of the estrogen receptor alpha (ER-alpha) signaling pathway using the BG1 cell line - cell viability counter screen (AID 743081);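 note: compound given together with 17beta-estradiol as the ER stimulus; nearly all actives have a fitted effect of over 45% in size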; note: potency is the fitted concentration of half-maximal effect
Aromatase (Homo sapiens) = Aromatase (Homo sapiens) (UniProt P11511); assay: qHTS assay to identify aromatase inhibitors (AID 743083); note: nearly all actives have a fitted effect of over 55% in size; note: potency is the fitted concentration of half-maximal effect
[9] = qHTS assay to identify small molecule antagonists of the thyroid receptor (TR) signaling pathway - cell viability counter screen (AID 743064); note: nearly all actives have a fitted effect of over 50% in size; note: potency is the fitted concentration of half-maximal effect
Method in brief: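 Plate GH3.TRE-Luc cells; incubate 4 h at 37 °C; add compound, then T3 to 1 nM final; incubate 23.5 h; add CellTiter-Fluor; incubate 30 min at 37 °C, 5% CO2; read fluorescence.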

Aromatase (Homo sapiens), sequence (P11511 whole entry, looked up): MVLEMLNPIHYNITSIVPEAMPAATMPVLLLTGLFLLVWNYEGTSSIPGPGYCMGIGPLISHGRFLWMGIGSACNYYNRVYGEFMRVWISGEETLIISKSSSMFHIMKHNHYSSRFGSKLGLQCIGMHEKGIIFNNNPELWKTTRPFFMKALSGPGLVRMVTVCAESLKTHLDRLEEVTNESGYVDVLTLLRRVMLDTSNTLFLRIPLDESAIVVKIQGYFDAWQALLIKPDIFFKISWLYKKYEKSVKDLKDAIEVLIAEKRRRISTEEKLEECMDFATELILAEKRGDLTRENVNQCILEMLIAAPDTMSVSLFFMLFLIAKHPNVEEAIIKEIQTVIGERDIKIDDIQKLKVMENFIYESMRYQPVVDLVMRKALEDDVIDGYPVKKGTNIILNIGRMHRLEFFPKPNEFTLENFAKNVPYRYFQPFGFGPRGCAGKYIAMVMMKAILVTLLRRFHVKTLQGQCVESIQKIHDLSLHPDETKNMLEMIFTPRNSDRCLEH
Estrogen receptor (Homo sapiens), sequence (P03372 whole entry, looked up): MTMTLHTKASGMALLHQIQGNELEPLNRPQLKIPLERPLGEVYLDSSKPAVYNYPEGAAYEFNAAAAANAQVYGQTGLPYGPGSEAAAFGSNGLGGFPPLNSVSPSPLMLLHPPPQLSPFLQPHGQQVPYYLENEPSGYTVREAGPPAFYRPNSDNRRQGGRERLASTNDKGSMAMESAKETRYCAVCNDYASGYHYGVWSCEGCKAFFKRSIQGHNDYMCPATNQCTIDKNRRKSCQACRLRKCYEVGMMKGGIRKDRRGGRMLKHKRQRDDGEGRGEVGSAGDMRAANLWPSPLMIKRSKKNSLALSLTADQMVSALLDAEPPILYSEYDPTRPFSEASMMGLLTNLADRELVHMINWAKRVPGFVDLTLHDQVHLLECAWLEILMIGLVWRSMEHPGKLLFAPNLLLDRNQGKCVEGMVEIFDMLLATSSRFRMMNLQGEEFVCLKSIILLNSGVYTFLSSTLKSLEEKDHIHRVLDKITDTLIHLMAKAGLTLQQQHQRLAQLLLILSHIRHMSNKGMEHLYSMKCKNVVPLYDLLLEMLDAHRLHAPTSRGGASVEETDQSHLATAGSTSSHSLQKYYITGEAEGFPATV

## Cc1ccccc1C=O
[1]
  Potency: inactive
[2]
  Potency: inactive
[3]
  Potency: inactive
[4]
  Potency: inactive
[5]
  Potency: inactive
[6]
  Potency: inactive
[7]
  Potency: inactive
[8]
  Potency: inactive
Aromatase (Homo sapiens)
  Potency: inactive

## Cc1ncc(CO)c(CO)c1O
[9]
  Potency: inactive
[4]
  Potency: inactive
[8]
  Potency: inactive
Aromatase (Homo sapiens)
  Potency: inactive

## CCOC(=O)CC(=O)OCC
[9]
  Potency: inactive
[1]
  Potency: inactive
[2]
  Potency: inactive
[8]
  Potency: inactive

## Cc1ccc(C(C)C)cc1
[1]
  Potency: inactive
[2]
  Potency: inactive
[3]
  Potency: inactive
[4]
  Potency: inactive
[5]
  Potency: inactive
[6]
  Potency: inactive
[7]
  Potency: inactive
[8]
  Potency: inactive
Aromatase (Homo sapiens)
  Potency: inactive

## O=C(O)C1=NN(c2ccc(S(=O)(=O)O)cc2)C(=O)C1
[9]
  Potency: inactive
[3]
  Potency: inactive
[4]
  Potency: inactive
[5]
  Potency: inactive
[6]
  Potency: inactive
[7]
  Potency: inactive
[8]
  Potency: inactive
Aromatase (Homo sapiens)
  Potency: inactive

## OCCOCCOCCOCCOCCO
[9]
  Potency: inactive
[1]
  Potency: inactive
[2]
  Potency: inactive
[4]
  Potency: inactive
[8]
  Potency: inactive
Aromatase (Homo sapiens)
  Potency: inactive

## CCCCC(CC)COC(=O)c1ccc(C(=O)OCC(CC)CCCC)cc1 (stereo not given)
[9]
  Potency: inactive
[1]
  Potency: inactive
[2]
  Potency: inactive
[4]
  Potency: inactive
[8]
  Potency: inactive
Aromatase (Homo sapiens)
  Potency: inactive

## CC[N+](CC)(CC(=O)Nc1c(C)cccc1C)Cc1ccccc1
[9]
  Potency: inactive
[4]
  Potency: inactive
[8]
  Potency: inactive
Aromatase (Homo sapiens)
  Potency: inactive

## OCc1ccc(Cl)cc1Cl
[9]
  Potency: inactive
[1]
  Potency: inactive
[2]
  Potency: inactive
[4]
  Potency: inactive
[8]
  Potency: inactive
Aromatase (Homo sapiens)
  Potency: inactive

## O=C1O[C@H]([C@H](O)CO)C(O)=C1O
[9]
  Potency: inactive
[2]
  Potency: inactive
[4]
  Potency: inactive
[8]
  Potency: inactive
Aromatase (Homo sapiens)
  Potency: inactive

## OB(O)O
[1]
  Potency: inactive
[2]
  Potency: inactive
[4]
  Potency: inactive
[5]
  Potency: inactive
[6]
  Potency: inactive
[7]
  Potency: inactive
[8]
  Potency: inactive
Aromatase (Homo sapiens)
  Potency: inactive

## NC(N)=S
[9]
  Potency: inactive
[1]
  Potency: inactive
[2]
  Potency: inactive
[5]
  Potency: inactive
[6]
  Potency: inactive
[7]
  Potency: inactive
[8]
  Potency: inactive
Aromatase (Homo sapiens)
  Potency: inactive

## O=[N+]([O-])c1cc(C(F)(F)F)ccc1Cl
[9]
  Potency: inactive
[1]
  Potency: inactive
[2]
  Potency: inactive
[4]
  Potency: inactive
[8]
  Potency: inactive
Aromatase (Homo sapiens)
  Potency: inactive

## Cc1cc(CC(=O)O)n(C)c1C(=O)c1ccc(Cl)cc1
[9]
  Potency: inactive
[1]
  Potency: inactive
[2]
  Potency: inactive
[4]
  Potency: inactive
[8]
  Potency: inactive
Aromatase (Homo sapiens)
  Potency: inactive

## Cc1ccc(C)c(S(=O)(=O)O)c1
[9]
  Potency: inactive
[1]
  Potency: inactive
[2]
  Potency: inactive
[4]
  Potency: inactive
[8]
  Potency: inactive
Aromatase (Homo sapiens)
  Potency: inactive

## C=C(CC(=O)O)C(=O)O
[9]
  Potency: inactive
[1]
  Potency: inactive
[2]
  Potency: inactive
[4]
  Potency: inactive
[8]
  Potency: inactive
Aromatase (Homo sapiens)
  Potency: inactive

## C1CCCNCC1
[1]
  Potency: inactive
[2]
  Potency: inactive
[3]
  Potency: inactive
[4]
  Potency: inactive
[5]
  Potency: inactive
[6]
  Potency: inactive
[7]
  Potency: inactive
[8]
  Potency: inactive
Aromatase (Homo sapiens)
  Potency: inactive

## CC1=CC(=O)CC(C)(C)C1
[9]
  Potency: inactive
[1]
  Potency: inactive
[2]
  Potency: inactive
[4]
  Potency: inactive
[8]
  Potency: inactive
Aromatase (Homo sapiens)
  Potency: inactive

## O=c1c(O)c(-c2ccc(O)c(O)c2)oc2cc(O)cc(O)c12
[9]
  Potency: inactive and 30.9 µM (active)
[2]
  Potency: inactive
[4]
  Potency: inactive
[5]
  Potency: 24.6 µM [inconclusive] (active) [middle of 4 runs]
[6]
  Potency: 29.8 µM (active) and 68.7 µM (active)
  activation: 18.1% [at 95 µM] (active)
[7]
  Potency: inactive
[8]
  Potency: inactive
Aromatase (Homo sapiens)
  Potency: inactive

## CCCOC(=O)NCCCN(C)C
[9]
  Potency: inactive
[1]
  Potency: inactive
[2]
  Potency: inactive
[4]
  Potency: inactive
[8]
  Potency: inactive
Aromatase (Homo sapiens)
  Potency: inactive

## CCOC(=O)c1ccc(O)cc1
[1]
  Potency: inactive
[2]
  Potency: inactive
[3]
  Potency: inactive
[4]
  Potency: inactive
[5]
  Potency: inactive
[6]
  Potency: 23.7 µM (active) and 30.6 µM (active)
[8]
  Potency: inactive
Aromatase (Homo sapiens)
  Potency: inactive

## Oc1ccc(Cc2ccccc2O)cc1
[9]
  Potency: inactive
[2]
  Potency: inactive
[4]
  Potency: inactive
[5]
  Potency: 11.1 µM [inconclusive] (active) and 24.5 µM [inconclusive] (active)
[6]
  Potency: 9.81 µM (active) and 6.11 µM (active)
[7]
  Potency: inactive
[8]
  Potency: inactive
Aromatase (Homo sapiens)
  Potency: inactive

## c1cnc2c(c1)ccc1cccnc12
[9]
  Potency: 7.77 µM (active) and 6.86 µM (active) and 15.4 µM (active)
[2]
  Potency: inactive
[4]
  Potency: inactive
[8]
  Potency: 15.5 µM (active)
Aromatase (Homo sapiens)
  Potency: 6.17 µM (active) and 6.86 µM (active) and 9.69 µM (active)

## COc1c(Cl)ccc(Cl)c1C(=O)O
[1]
  Potency: inactive
[2]
  Potency: inactive
[3]
  Potency: inactive
[4]
  Potency: inactive
[5]
  Potency: inactive
[6]
  Potency: inactive
[7]
  Potency: inactive
[8]
  Potency: inactive
Aromatase (Homo sapiens)
  Potency: inactive

## CC(=O)OC(C)(C)C1CC=C(C)CC1 (stereo not given)
[1]
  Potency: inactive
[2]
  Potency: inactive
[4]
  Potency: inactive
[5]
  Potency: inactive
[6]
  Potency: inactive and 54.5 µM (active)
[7]
  Potency: inactive
[8]
  Potency: inactive
Aromatase (Homo sapiens)
  Potency: inactive

## CS(=O)(=O)c1ccc(Cl)cc1
[9]
  Potency: inactive
[1]
  Potency: inactive
[2]
  Potency: inactive
[4]
  Potency: inactive
[8]
  Potency: inactive
Aromatase (Homo sapiens)
  Potency: inactive

## COCN(COC)c1nc(N(COC)COC)nc(N(COC)COC)n1
[9]
  Potency: inactive
[4]
  Potency: inactive
[5]
  Potency: inactive
[6]
  Potency: inactive
[7]
  Potency: inactive
[8]
  Potency: inactive
Aromatase (Homo sapiens)
  Potency: inactive

## CC(=O)OC/C=C(\C)CCC=C(C)C
[1]
  Potency: inactive
[2]
  Potency: inactive
[4]
  Potency: inactive
[5]
  Potency: inactive
[6]
  Potency: inactive
[7]
  Potency: inactive
[8]
  Potency: inactive
Aromatase (Homo sapiens)
  Potency: inactive

## Cc1ccc([N+](=O)[O-])cc1N
[1]
  Potency: inactive
[2]
  Potency: inactive
[5]
  Potency: inactive
[6]
  Potency: inactive
[7]
  Potency: inactive
[8]
  Potency: inactive
Aromatase (Homo sapiens)
  Potency: inactive

## CCc1cccc(CC)c1N
[1]
  Potency: inactive
[2]
  Potency: inactive
[4]
  Potency: inactive
[5]
  Potency: inactive
[6]
  Potency: inactive
[7]
  Potency: inactive
[8]
  Potency: inactive
Aromatase (Homo sapiens)
  Potency: inactive
